The nature of assay [1]: A CellTox Green Cytotoxicity Assay to monitor cytotoxicity in HepG2 cells - 32 hour (AID 1224883). Also: nearly all actives have a fitted effect of over 50% in size. A digest of the protocol: (§1)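 HepG2 cells were seeded together with the CellTox Green dye at 600 cells/well, left 5 h at 37 C/5% CO2, then given compounds in DMSO. Fluorescence from dye bound to dead-cell DNA was read repeatedly over 40 h of treatment at 37 C.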
Assay [2] in a line: A CellTox Green Cytotoxicity Assay to monitor cytotoxicity in HEK293 cells - 8 hour (AID 1224884). Also: nearly all actives have a fitted effect of over 35% in size. A digest of the protocol: (§2)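 HEK293 cells premixed with CellTox Green dye were seeded at 600 cells/well and left 5 h at 37 C/5% CO2 before pin transfer of 23 nL compound in DMSO. Fluorescence from dye bound to dead-cell DNA was read during 40 h treatment.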
The nature of assay [3]: qHTS RealTime-Glo MT Cell Viability Assay in HepG2 cells - 16 hour (AID 1224885). Also: nearly all actives have a fitted effect of over 50% in size. A digest of the protocol: (§3)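 HepG2 cells (600/well) were dispensed with RealTime-Glo reagents, incubated 5 h at 37 °C, then treated with compounds in DMSO for up to 40 h. Nonlytic NanoLuc luminescence reflecting viable cells was read at each stated time point.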
Assay [4] is described as follows: qHTS RealTime-Glo MT Cell Viability Assay in HEK293 cells - 24 hour (AID 1224886). Also: nearly all actives have a fitted effect of over 50% in size. As to activity change, negative = cytotoxicity: top concentration of the series differs between compounds. Put shortly: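 HEK293 cells seeded with NanoLuc/prosubstrate reagent, rested 5 h at 37 C, then dosed and kept at 37 C up to 40 h. Nonlytic real-time luminescence from viable cells read at 0, 8, 16, 24, 32 and 40 h.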
The nature of assay [5]: qHTS RealTime-Glo MT Cell Viability Assay in HEK293 cells - 8 hour (AID 1224887). Also: nearly all actives have a fitted effect of over 50% in size. As to activity change, negative = cytotoxicity: top concentration of the series differs between compounds. Put shortly: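 HEK293 cells mixed with RealTime-Glo reagents (NanoLuc plus cell-permeant prosubstrate) at 600 cells/well, preincubated 5 h at 37 C/5% CO2, then given 23 nL compound in DMSO. Nonlytic luminescence from viable cells was read at 0, 8, 16, 24, 32 and 40 h.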
Background: Quantitative high-throughput screening tests each substance at several concentrations.

Assay [6] is described as follows: A CellTox Green Cytotoxicity Assay to monitor cytotoxicity in HEK293 cells - 16 hour (AID 1224888). Also: nearly all actives have a fitted effect of over 35% in size. Put shortly: as §2
A short description of assay [7]: qHTS RealTime-Glo MT Cell Viability Assay in HepG2 cells - 0 hour (AID 1224889). Also: nearly all actives have a fitted effect of over 50% in size. Put shortly: as §3
Assay [8] in a line: A CellTox Green Cytotoxicity Assay to monitor cytotoxicity in HepG2 cells - 8 hour (AID 1224890). Also: nearly all actives have a fitted effect of over 45% in size. A digest of the protocol:
as §1

Assay [9] in a line: qHTS assay to identify small molecule antagonists of the estrogen receptor alpha (ER-alpha) signaling pathway using the BG1 cell line in the presence of 0.1 nM 17-beta-estradiol - cell viability counter screen (AID 1259241). Also: nearly all actives have a fitted effect of over 40% in size. A digest of the protocol:
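The cell line endogenously expresses full-length ER-alpha and carries four EREs driving luciferase. Cells are cultured 5 days hormone-free, treated 22 hr with compounds and 0.1 nM estradiol, then viability is read by fluorescence.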

Assay [10] is described as follows: qHTS assay to identify small molecule antagonists of the androgen receptor (AR) signaling pathway using the MDA cell line in the presence of 0.5 nM R1881 - cell viability counter screen (AID 1259242). Also: nearly all actives have a fitted effect of over 45% in size. Put shortly:
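MDA-kb2 cells (human breast carcinoma, stably carrying MMTV-luciferase reporter) were exposed to compounds with 0.5 nM R1881 (final) for 16 hr at 37C, 0% CO2; viability then read as live-cell protease fluorescence (CellTiter-Fluor, 30 min) in the same wells.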

Structures are written as SMILES. Results filed as inconclusive are left out. Values without a mark were called inactive. Active and inactive are the calls of the source. Calls follow the shape of the dose curve; as a rule, active = well fitted curve in the direction sought with a large enough effect in the repeat runs; inconclusive = weak or mixed curves; inactive = no such curve, though single readings can be large; an effect the other way counts as inactive or inconclusive.

Here are results for 20 compounds from PubChem BioAssay (Tox21).
% is scaled to controls: 0 for no effect and ±100 for the full control effect; potency is read from the fitted curve at half-maximal effect.

For the compound `C[C@]12CC[C@@H]3c4ccc(OC(=O)N(CCCl)CCCl)cc4CC[C@H]3[C@@H]1CC[C@@H]2O`, the Potency entry in assay [1], in assay [2], in assay [3], in assay [4], in [5] and in [6] was “inactive” throughout. For the same compound, the Potency result in [7], in assay [8], in assay [9] and in assay [10] was “inactive” throughout.

For `CCc1nn(C)c(C(=O)NCc2ccc(C(C)(C)C)cc2)c1Cl`, the Potency result in assay [1], in assay [2], in assay [3], in assay [6], in assay [7] and in assay [8] was “inactive” each time. In addition, the Potency is 0.049 µM (active) in assay [4], 4.36 µM (active) in assay [5], 0.77 µM (active) in assay [9] and 0.433 µM (active) in assay [10].

For the compound `O=C(NC(=O)c1c(F)cccc1F)Nc1cc(Cl)c(OC(F)(F)C(F)F)c(Cl)c1`, the Potency entry in assay [1], in assay [2], in assay [3], in assay [4], in assay [5] and in [6] was “inactive” in each case. The Potency entry in assay [7], in [8], in assay [9] and in assay [10] was “inactive” in each case.

As for `Cl/C=C\CCl`, the Potency result in assay [1], in assay [2], in assay [3], in [4], in assay [5] and in [6] was “inactive” each time. Besides, the Potency entry in assay [7], in assay [8], in assay [9] and in assay [10] was “inactive” throughout.

`Brc1c(Br)c(Br)c(Oc2c(Br)c(Br)c(Br)c(Br)c2Br)c(Br)c1Br`: the cytotoxicity increase in assay [1] is 0.162% [at 15.8 µM]; in assay [2], -3.68% [at 15.8 µM]; in assay [8], -0.348% [at 15.8 µM]. The activity change, negative = cytotoxic in assay [3] is 1.53% [at 15.8 µM]. For the same compound, the activity change, negative = cytotoxicity in assay [4] was -0.0351% [at 15.8 µM]; in [5] it was 4.64% [at 15.8 µM]; in assay [7], 13.9% [at 15.8 µM]; in assay [9] it was 5.06% [at 19 µM]. For the same compound, in assay [6], the activity change is -4.12% [at 15.8 µM, stronger effect = higher value]. In assay [10], the viability change, negative = cytotoxic is -0.43% [at 19 µM].

In the case of `c1ccc2c(c1)[nH]c1cnccc12`, the Potency result in [1], in [2], in assay [3], in assay [4], in assay [5] and in assay [6] was “inactive” in each case. Further, the Potency entry in [7], in [8], in assay [9] and in [10] was “inactive” in each case.

Turning to `C[C@@H]1CC[C@@]2(OC1)O[C@H]1[C@@H](O)[C@H]3[C@@H]4CC[C@H]5C[C@@H](O[C@@H]6O[C@H](CO)[C@H](O[C@@H]7O[C@H](CO)[C@@H](O)[C@H](O[C@@H]8OC[C@@H](O)[C@H](O)[C@H]8O)[C@H]7O[C@@H]7O[C@H](CO)[C@@H](O)[C@H](O[C@@H]8O[C@H](CO)[C@@H](O)[C@H](O)[C@H]8O)[C@H]7O)[C@H](O)[C@H]6O)[C@H](O)C[C@]5(C)[C@H]4CC[C@]3(C)[C@H]1[C@@H]2C`, the Potency in assay [1] is 11.6 µM (active); in [2], 4.63 µM (active); in assay [3], 18.4 µM (active); in [4] it was 11.6 µM (active); in assay [5] it was 6.55 µM (active); in assay [6], 4.63 µM (active). Further, the Potency in assay [7] was 23.2 µM (active); in [8], 13.1 µM (active); in assay [9] it was 29 µM (active); in assay [10] it was 23 µM (active).

As to `CC(C)CBr`, the Potency result in assay [1], in assay [2], in assay [3], in assay [4], in assay [5] and in [6] was “inactive” in each case. Also, the Potency result in assay [7], in assay [8], in assay [9] and in [10] was “inactive” each time.

Turning to `C[C@]12CC[C@H](O)C[C@H]1CC[C@@H]1[C@@H]2C[C@@H](O)[C@]2(C)[C@@H](C3=CC(=O)OC3)CC[C@]12O`, the Potency entry in [1], in [2], in assay [3], in assay [5], in assay [6] and in assay [7] was “inactive” in each case. Moreover, the Potency result in assay [8], in [9] and in assay [10] was “inactive” throughout. For the same compound, the Potency in assay [4] is 0.616 µM (active).

Regarding `Cn1[nH]nnc1=S`, the Potency entry in assay [1], in [2], in assay [3], in [4], in [5] and in [6] was “inactive” each time. Moreover, the Potency result in assay [7], in assay [8], in assay [9] and in assay [10] was “inactive” in each case.

As to `CCS(=O)(=O)c1cccnc1S(=O)(=O)NC(=O)Nc1nc(OC)cc(OC)n1`, the Potency entry in [1], in assay [2], in [3], in assay [4], in assay [5] and in assay [6] was “inactive” in each case. The Potency result in [7], in [8], in [9] and in assay [10] was “inactive” in each case.

Consider `CCC(C)(C)C(=O)OC1=C(c2ccc(Cl)cc2Cl)C(=O)OC12CCCCC2`, for which the Potency result in assay [1], in assay [2], in [3], in [4], in [5] and in [6] was “inactive” throughout. Also, the Potency result in assay [8], in assay [9] and in assay [10] was “inactive” throughout. Also, the Potency in assay [7] is 34.7 µM (active).

As to `CC(C)C(=O)Cl`, the Potency result in assay [1], in [2], in assay [3], in [4], in [5] and in assay [6] was “inactive” throughout. The Potency entry in [7], in assay [8], in assay [9] and in [10] was “inactive” in each case.

For the compound `NNC(=O)c1ccccc1`, the Potency result in assay [1], in assay [2], in assay [3], in [4], in [5] and in assay [6] was “inactive” throughout. In addition, the Potency result in assay [7], in [8] and in assay [10] was “inactive” in each case.

Turning to `COc1ccc(OC)c(CC(C)N)c1` (configuration not stated), the Potency result in [1], in assay [2], in assay [3], in assay [4], in [5] and in assay [6] was “inactive” in each case. For the same compound, the Potency entry in [7], in assay [8], in assay [9] and in [10] was “inactive” in each case.

As for `N#CCc1ccc(Cl)cc1`, the Potency entry in assay [1], in [2], in assay [3], in assay [4], in assay [5] and in assay [6] was “inactive” in each case. The Potency result in [7], in assay [9] and in assay [10] was “inactive” each time.

Regarding `O=CC(Br)(Br)Br`, the Potency in [1] is 38.8 µM (active); in assay [3] it was 48.8 µM (active); in assay [4] it was 2.45 µM (active); in [10] it was 43.1 µM (active). The Potency entry in [2], in assay [5], in assay [6], in assay [7] and in assay [8] was “inactive” throughout.

With `Fc1ccc(Oc2ccnc3cc(Cl)cc(Cl)c23)cc1`, the Potency entry in assay [1], in assay [2], in assay [3], in assay [6], in assay [7] and in assay [8] was “inactive” each time. In addition, the Potency entry in [9] and in assay [10] was “inactive” in each case. Further, the Potency was 11 µM (active) in [4] and 7.76 µM (active) in assay [5].

Regarding `CC(=O)Nc1ccc2c(c1)Cc1ccccc1-2`, the Potency result in [1], in [2], in assay [3], in assay [4], in assay [5] and in assay [6] was “inactive” each time. Besides, the Potency result in assay [7], in assay [8], in [9] and in assay [10] was “inactive” each time.

On to `N#CCCO`, for which the Potency entry in [1], in assay [2], in [3], in assay [4], in assay [5] and in [6] was “inactive” throughout. Moreover, the Potency entry in [7], in assay [8], in assay [9] and in assay [10] was “inactive” throughout.
